PubChem BioAssay (EPA / NIEHS)
Inconclusive results are not listed. Calls of active or inactive are those of the source. The calls were made as follows, unless noted: active = hit-call score of the fitted dose curve at least 0.9, where 1 is the maximum; inactive = score below 0.9.

Assays:
[1] = biological target: Myc proto-oncogene protein (Homo sapiens) (UniProt P01106); assay: ATG_Myc_CIS: Attagene CIS-FACTORIAL HepG2 Assay for human Myelocytomatosis (Myc) Proto-Oncogene Transcription Factor (AID 2282990); settings: HepG2, Attagene cis-reporter transcription factor activity; actives raise or lower the signal
How it was run: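 Fluorescence intensity of reporter-specific cDNA fragments, separated by capillary electrophoresis, gives the signal. Transfected HepG2 cells carrying cis-promoter reporter constructs are incubated with compound for 24 h; DMSO serves as baseline.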

[2] = ATG_NRF2_ARE_CIS: Attagene CIS-FACTORIAL HepG2 Assay for human Nuclear Factor Erythroid 2 Related Factor 2 (NFR2) response to Antioxidant Response Elements (ARE) (AID 2282992); settings: HepG2 Attagene ARE/NRF2 reporter, transcription factor activity; actives raise or lower the signal
How it was run: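 Using transiently transfected HepG2 cells exposed for 24 h, reporter mRNA levels were determined by RT-PCR with fluorescent primer extension and capillary electrophoresis, analysed for gain or loss of signal against DMSO.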

[3] = ATG_Oct_MLP_CIS: Attagene CIS-FACTORIAL HepG2 Assay for human Octamer-Binding Transcription Factor (Oct) (AID 2282993); settings: HepG2 Attagene cis-factorial Oct reporter, mRNA; actives raise or lower the signal
How it was run: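 Using HepG2 cells bearing transfected cis-reporter constructs, mRNA induction was read after 24 h by fluorescent RT-PCR and capillary electrophoresis, with DMSO defining baseline for gain- or loss-of-signal fits.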

[4] = biological target: Cellular tumor antigen p53 (Homo sapiens) (UniProt P04637); assay: ATG_p53_CIS: Attagene CIS-FACTORIAL HepG2 Assay for human p53 Transcription Factor (AID 2282994); settings: HepG2 p53 cis-element reporter, Attagene mRNA; actives raise or lower the signal
How it was run: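 In HepG2 cells, reporter transcription units under cis-regulatory promoters were transiently introduced. Following 24 h treatment, RNA was processed to labelled, digested cDNA fragments read by capillary electrophoresis; fitting was bidirectional versus DMSO.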

[5] = biological target: human Peroxisome Proliferator-activated Receptor alpha (PPARa), PPARA (gene 5465) (UniProt Q07869); assay: ATG_PPARa_TRANS: Attagene TRANS-FACTORIAL HepG2 Assay for human Peroxisome Proliferator-activated Receptor alpha (PPARa) (AID 2283001; active = hit-call score of the fitted dose curve at least 0.9, where 1 is the maximum;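 as to AC50: potency for gain of reporter signal over DMSO so agonist or activator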)
How it was run: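 HepG2, transient MRTU transfection, 24 h treatment. RT-PCR → FAM labelling → capillary electrophoresis. Fit vs DMSO, positive direction.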

[6] = biological target: human Peroxisome Proliferator-activated Receptor delta (PPARd), PPARD (gene 5467) (UniProt Q03181); assay: ATG_PPARd_TRANS: Attagene TRANS-FACTORIAL HepG2 Assay for human Peroxisome Proliferator-activated Receptor delta (PPARd) (AID 2283002; active = hit-call score of the fitted dose curve at least 0.9, where 1 is the maximum)
How it was run: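 Fluorescence from capillary electrophoresis of labelled RT-PCR reporter fragments gives the signal; DMSO sets baseline. Cells: HepG2 transiently carrying GAL4-UAS reporter units plus chimeric nuclear receptor-Gal4 proteins, exposed to chemicals for 24 h.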

[7] = biological target: human Retinoic Acid Receptor beta (RARb), RARB (gene 5915) (UniProt P10826); assay: ATG_RARb_TRANS: Attagene TRANS-FACTORIAL HepG2 Assay for human Retinoic Acid Receptor beta (AID 2283004; active = hit-call score of the fitted dose curve at least 0.9, where 1 is the maximum)
How it was run: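 HepG2 cells transiently transfected with multiplexed GAL4-UAS reporter units expressing chimeric NR–Gal4 fusions; 24 h compound exposure. Reporter mRNA quantified by RT-PCR, 6-FAM labelling, HpaI digestion and capillary electrophoresis; gain-of-signal fitted against DMSO baseline.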

[8] = biological target: Retinoic acid receptor alpha (Homo sapiens) (UniProt P10276); assay: ATG_RARa_TRANS: Attagene TRANS-FACTORIAL HepG2 Assay for human Retinoic Acid Receptor alpha (RARa) (AID 2283005; active = hit-call score of the fitted dose curve at least 0.9, where 1 is the maximum)
How it was run: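 HepG2 transiently transfected with multiplex GAL4-UAS reporter units including a human RARa–GAL4 chimera; 24 h compound exposure. Reporter mRNA quantified by RT-PCR, 6-FAM labeling and capillary electrophoresis; gain of signal versus DMSO.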

[9] = biological target: Peroxisome proliferator-activated receptor gamma (Homo sapiens) (UniProt P37231); assay: ATG_PPARg_TRANS: Attagene TRANS-FACTORIAL HepG2 Assay for human Peroxisome Proliferator-activated Receptor-gamma (PPARg) (AID 2283007; active = hit-call score of the fitted dose curve at least 0.9, where 1 is the maximum)
How it was run: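 HepG2 cells transiently transfected with multiplexed GAL4-UAS reporter units and exogenous chimeric NR-Gal4 proteins; reporter mRNA quantified after 24 h compound exposure by RT-PCR, fluorescent labelling, HpaI digestion and capillary electrophoresis; gain-of-signal fitted versus DMSO baseline.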

[10] = biological target: Nuclear receptor subfamily 1 group I member 2 (Homo sapiens) (UniProt O75469); assay: ATG_PXR_TRANS: Attagene TRANS-FACTORIAL HepG2 Assay for human Pregnane X Receptor (PXR) (AID 2283008; active = hit-call score of the fitted dose curve at least 0.9, where 1 is the maximum)
How it was run: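 Multiplexed TRANS reporter panel in HepG2; this component tracks PXR-Gal4-driven reporter mRNA after 24 h dosing, measured by RT-PCR with capillary electrophoresis fluorescence, fitted against DMSO.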

[11] = biological target: human Retinoic Acid Receptor gamma (RARg), RARG (gene 5916) (UniProt P13631); assay: ATG_RARg_TRANS: Attagene TRANS-FACTORIAL HepG2 Assay for human Retinoic Acid Receptor gamma (RARg) (AID 2283009; active = hit-call score of the fitted dose curve at least 0.9, where 1 is the maximum)
How it was run: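 Transactivation of exogenous RARg-Gal4 fusion measured as reporter transcript induction after 24 h in transfected HepG2 cells. RNA reverse-transcribed, amplified, fluorescently labeled and resolved by capillary electrophoresis; increase relative to DMSO.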

[12] = biological target: human RAR-related Orphan Receptor beta (RORb), RORB (gene 6096) (UniProt Q92753); assay: ATG_RORb_TRANS: Attagene TRANS-FACTORIAL HepG2 Assay for human RAR-related Orphan Receptor beta (RORb) (AID 2283010; active = hit-call score of the fitted dose curve at least 0.9, where 1 is the maximum)
How it was run: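 Read-out is reporter mRNA induction, quantified by RT-PCR with fluorescent capillary electrophoresis, 24 h post-dose in transiently transfected HepG2 expressing exogenous NR-Gal4 chimera. Activity fitted upward versus DMSO.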

[13] = biological target: human RAR-related Orphan Receptor gamma (RORg), RORC (gene 6097) (UniProt P51449); assay: ATG_RORg_TRANS: Attagene TRANS-FACTORIAL HepG2 Assay for human RAR-related Orphan Receptor gamma (RORg) (AID 2283011; active = hit-call score of the fitted dose curve at least 0.9, where 1 is the maximum)
How it was run: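 Readout: reporter transcript induction (RT-PCR, fluorescent primer extension, capillary electrophoresis) after 24 h compound exposure of transiently transfected HepG2 cells carrying a RORg-Gal4 chimera and GAL4-UAS reporters; DMSO served as baseline, with increasing signal fitted.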

[14] = ATG_NF_kB_CIS: Attagene CIS-FACTORIAL HepG2 Assay for human Nuclear Factor Kappa B (NF-kB) (AID 2282991); settings: HepG2 Attagene cis-factorial NF-kB reporter mRNA; actives raise or lower the signal
How it was run: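 HepG2 cells transiently transfected with multiplexed cis-element reporter units measuring endogenous transcription factor activity; reporter mRNA read 24 h after dosing by RT-PCR, fluorescent labelling, HpaI digestion and capillary electrophoresis. Bidirectional fit against DMSO baseline.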

[15] = BSK_3C_TissueFactor: BioMAP Diversity Plus: 3C Assay for Tissue Factor Biomarker Activity (AID 2282997); settings: BioMAP 3C HUVEC, tissue factor biomarker readout; actives raise or lower the signal
How it was run: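 Readout: Tissue Factor ELISA. Cells: human primary umbilical vein endothelium. Time: 24 h after dosing. Analysis: bidirectional fit, DMSO baseline.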

[16] = BSK_3C_uPAR: BioMAP Diversity Plus: 3C Assay for Urokinase-type plasminogen activator receptor (uPAR) Biomarker Activity (AID 2282998); settings: BioMAP 3C HUVEC, uPAR biomarker ELISA; actives raise or lower the signal
How it was run: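 In this endothelial cell-based assay, human umbilical vein primary cells were treated with chemicals and harvested at 24 h. uPAR was quantified using ELISA, with gains or losses fitted relative to DMSO controls.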

[17] = BSK_3C_VCAM1: BioMAP Diversity Plus: 3C Assay for Vascular cell adhesion molecule 1 (VCAM1) Biomarker Activity (AID 2282999); settings: BioMAP 3C HUVEC, VCAM1 ELISA, cytokine-stimulated; actives raise or lower the signal
How it was run: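 HUVEC primary cells, 24 h compound exposure; VCAM-1 by ELISA; gain/loss of signal fitted bidirectionally vs DMSO baseline.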

[18] = BSK_4H_Eotaxin3: BioMAP Diversity Plus: 4H Assay for Eotaxin 3 Biomarker Activity (AID 2283000); settings: primary human endothelial cells (HUVEC); actives raise or lower the signal
How it was run: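 HUVEC, 24 h post-dose, ELISA for Eotaxin-3/CCL26. Gain or loss of signal fitted bidirectionally vs DMSO baseline.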

[19] = read-out: Intercellular Adhesion Molecule 1 (ICAM1), ICAM1 (gene 3383); assay: BSK_3C_ICAM1: BioMAP Diversity Plus: 3C Assay for Intercellular Adhesion Molecule 1 (ICAM1) Biomarker Activity (AID 2283003); settings: primary human endothelial cells (HUVEC); actives raise or lower the signal
How it was run: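 ELISA readout of ICAM1 in human umbilical vein endothelial cells in the 3C system, taken 24 h post-dose. Gain or loss of signal versus DMSO was fitted in both directions, with SRB total-protein staining run in parallel.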

[20] = BSK_3C_Proliferation: Cell Proliferation Assessment in the BioMAP Diversity Plus: 3C Assay (AID 2283006); settings: primary human endothelial cells (HUVEC);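 as to AC50: potency may reflect either rise or fall in cell number versus DMSO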
How it was run: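 Proliferation as total protein: sulforhodamine B (0.1%) stain of TCA-fixed subconfluent human umbilical vein endothelial cells, absorbance 560 nm, 48 h after dosing. Activity fitted in both directions against DMSO baseline.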

Measured: AC50

Chain of Peroxisome proliferator-activated receptor gamma (Homo sapiens) (P37231 whole entry, looked up, the tested form may be a part): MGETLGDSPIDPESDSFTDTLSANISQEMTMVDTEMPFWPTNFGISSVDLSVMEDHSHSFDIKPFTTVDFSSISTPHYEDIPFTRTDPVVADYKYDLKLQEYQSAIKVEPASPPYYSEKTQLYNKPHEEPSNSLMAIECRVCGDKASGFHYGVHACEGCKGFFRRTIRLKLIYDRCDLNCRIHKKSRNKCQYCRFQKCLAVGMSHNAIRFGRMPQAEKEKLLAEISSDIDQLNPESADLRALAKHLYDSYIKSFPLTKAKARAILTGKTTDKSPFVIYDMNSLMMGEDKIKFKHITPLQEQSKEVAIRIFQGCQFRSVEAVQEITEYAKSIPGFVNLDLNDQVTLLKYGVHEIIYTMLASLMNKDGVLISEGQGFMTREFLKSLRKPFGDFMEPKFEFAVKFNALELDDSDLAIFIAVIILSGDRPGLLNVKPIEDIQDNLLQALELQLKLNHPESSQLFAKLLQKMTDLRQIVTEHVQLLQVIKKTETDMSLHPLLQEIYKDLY
Chain of Nuclear receptor subfamily 1 group I member 2 (Homo sapiens) (O75469 whole entry, looked up, the tested form may be a part): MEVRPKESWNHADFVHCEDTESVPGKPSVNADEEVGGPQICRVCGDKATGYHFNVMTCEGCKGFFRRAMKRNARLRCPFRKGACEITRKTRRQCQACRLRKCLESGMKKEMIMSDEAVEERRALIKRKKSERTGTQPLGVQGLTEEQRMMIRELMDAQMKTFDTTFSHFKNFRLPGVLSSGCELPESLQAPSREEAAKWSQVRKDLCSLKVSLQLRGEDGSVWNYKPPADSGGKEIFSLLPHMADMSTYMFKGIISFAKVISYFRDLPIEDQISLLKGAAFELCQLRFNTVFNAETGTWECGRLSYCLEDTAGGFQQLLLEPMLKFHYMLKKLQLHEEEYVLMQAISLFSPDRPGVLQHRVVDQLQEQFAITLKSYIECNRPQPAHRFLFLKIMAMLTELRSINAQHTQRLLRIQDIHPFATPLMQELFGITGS
Chain of human Peroxisome Proliferator-activated Receptor alpha (PPARa), PPARA (gene 5465) (Q07869 whole entry, looked up): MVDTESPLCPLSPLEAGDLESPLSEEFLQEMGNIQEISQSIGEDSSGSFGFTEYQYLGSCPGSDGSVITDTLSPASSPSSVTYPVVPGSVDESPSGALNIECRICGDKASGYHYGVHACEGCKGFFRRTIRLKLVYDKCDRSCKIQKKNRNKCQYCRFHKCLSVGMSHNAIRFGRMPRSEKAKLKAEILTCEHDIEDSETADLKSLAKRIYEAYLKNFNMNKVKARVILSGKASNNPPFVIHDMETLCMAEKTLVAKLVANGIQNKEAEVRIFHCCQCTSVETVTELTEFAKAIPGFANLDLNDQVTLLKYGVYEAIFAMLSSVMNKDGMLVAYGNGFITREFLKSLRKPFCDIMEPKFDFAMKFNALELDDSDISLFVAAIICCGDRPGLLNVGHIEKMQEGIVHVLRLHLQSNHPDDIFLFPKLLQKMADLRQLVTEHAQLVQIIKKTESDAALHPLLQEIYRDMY
Chain of Cellular tumor antigen p53 (Homo sapiens) (P04637 whole entry, looked up, the tested form may be a part): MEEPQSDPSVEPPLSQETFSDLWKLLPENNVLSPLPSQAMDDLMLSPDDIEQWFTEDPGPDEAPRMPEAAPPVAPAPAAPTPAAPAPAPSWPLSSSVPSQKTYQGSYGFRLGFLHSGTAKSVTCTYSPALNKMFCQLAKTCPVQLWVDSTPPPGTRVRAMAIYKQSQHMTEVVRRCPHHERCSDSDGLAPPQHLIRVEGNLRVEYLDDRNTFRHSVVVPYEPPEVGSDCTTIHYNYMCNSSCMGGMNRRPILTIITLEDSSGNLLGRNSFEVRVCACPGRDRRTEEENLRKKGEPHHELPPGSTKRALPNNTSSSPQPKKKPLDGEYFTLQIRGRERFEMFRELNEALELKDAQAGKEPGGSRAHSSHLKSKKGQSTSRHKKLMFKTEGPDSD
Chain of human Retinoic Acid Receptor beta (RARb), RARB (gene 5915) (P10826 whole entry, looked up, the tested form may be a part): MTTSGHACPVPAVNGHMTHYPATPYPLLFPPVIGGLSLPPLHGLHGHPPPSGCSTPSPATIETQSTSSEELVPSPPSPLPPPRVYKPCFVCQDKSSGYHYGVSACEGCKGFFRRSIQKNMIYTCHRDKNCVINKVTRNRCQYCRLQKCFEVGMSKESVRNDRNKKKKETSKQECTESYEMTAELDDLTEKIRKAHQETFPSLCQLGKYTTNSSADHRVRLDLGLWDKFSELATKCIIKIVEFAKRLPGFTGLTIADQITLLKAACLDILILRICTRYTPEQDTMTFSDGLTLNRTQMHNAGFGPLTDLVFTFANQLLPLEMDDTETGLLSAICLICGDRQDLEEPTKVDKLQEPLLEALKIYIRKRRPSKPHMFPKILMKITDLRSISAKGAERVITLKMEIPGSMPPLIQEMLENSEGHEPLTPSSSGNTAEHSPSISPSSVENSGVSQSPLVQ
Chain of human Peroxisome Proliferator-activated Receptor delta (PPARd), PPARD (gene 5467) (Q03181 whole entry, looked up, the tested form may be a part): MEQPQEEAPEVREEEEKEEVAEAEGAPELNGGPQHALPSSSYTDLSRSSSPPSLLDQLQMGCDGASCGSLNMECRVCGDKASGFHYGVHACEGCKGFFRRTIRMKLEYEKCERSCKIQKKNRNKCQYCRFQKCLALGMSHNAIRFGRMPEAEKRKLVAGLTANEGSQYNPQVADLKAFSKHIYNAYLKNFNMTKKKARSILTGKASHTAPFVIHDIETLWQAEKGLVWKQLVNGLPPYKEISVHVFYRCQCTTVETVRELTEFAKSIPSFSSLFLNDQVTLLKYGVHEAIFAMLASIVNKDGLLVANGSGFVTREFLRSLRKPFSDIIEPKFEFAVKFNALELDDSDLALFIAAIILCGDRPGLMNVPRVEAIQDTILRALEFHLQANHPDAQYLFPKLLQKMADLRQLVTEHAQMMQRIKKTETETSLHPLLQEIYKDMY
Chain of human RAR-related Orphan Receptor gamma (RORg), RORC (gene 6097) (P51449 whole entry, looked up, the tested form may be a part): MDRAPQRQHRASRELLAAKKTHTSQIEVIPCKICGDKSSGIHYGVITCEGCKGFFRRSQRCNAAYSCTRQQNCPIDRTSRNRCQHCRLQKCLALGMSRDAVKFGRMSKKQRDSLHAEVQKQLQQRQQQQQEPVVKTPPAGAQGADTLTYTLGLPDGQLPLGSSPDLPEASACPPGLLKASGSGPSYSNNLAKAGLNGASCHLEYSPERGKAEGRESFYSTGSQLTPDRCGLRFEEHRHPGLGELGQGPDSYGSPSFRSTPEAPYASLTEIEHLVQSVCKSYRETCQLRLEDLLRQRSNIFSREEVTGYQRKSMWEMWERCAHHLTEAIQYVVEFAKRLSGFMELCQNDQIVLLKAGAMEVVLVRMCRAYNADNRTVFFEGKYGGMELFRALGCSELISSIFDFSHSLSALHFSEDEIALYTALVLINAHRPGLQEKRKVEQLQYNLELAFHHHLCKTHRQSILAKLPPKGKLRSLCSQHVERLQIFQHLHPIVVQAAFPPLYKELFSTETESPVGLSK
Chain of human Retinoic Acid Receptor gamma (RARg), RARG (gene 5916) (P13631 whole entry, looked up, the tested form may be a part): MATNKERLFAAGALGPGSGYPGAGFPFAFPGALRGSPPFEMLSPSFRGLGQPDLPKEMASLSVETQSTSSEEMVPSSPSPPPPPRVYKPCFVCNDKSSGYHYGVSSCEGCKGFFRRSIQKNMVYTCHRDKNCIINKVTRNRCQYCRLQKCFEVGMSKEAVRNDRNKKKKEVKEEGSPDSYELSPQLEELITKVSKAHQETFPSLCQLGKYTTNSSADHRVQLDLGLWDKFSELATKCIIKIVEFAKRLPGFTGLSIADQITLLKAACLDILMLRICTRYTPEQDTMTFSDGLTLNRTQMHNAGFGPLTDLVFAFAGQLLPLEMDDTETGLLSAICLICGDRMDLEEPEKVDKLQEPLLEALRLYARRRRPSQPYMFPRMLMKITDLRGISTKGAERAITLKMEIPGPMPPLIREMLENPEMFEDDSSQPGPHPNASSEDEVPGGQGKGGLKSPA
Chain of human RAR-related Orphan Receptor beta (RORb), RORB (gene 6096) (Q92753 whole entry, looked up, the tested form may be a part): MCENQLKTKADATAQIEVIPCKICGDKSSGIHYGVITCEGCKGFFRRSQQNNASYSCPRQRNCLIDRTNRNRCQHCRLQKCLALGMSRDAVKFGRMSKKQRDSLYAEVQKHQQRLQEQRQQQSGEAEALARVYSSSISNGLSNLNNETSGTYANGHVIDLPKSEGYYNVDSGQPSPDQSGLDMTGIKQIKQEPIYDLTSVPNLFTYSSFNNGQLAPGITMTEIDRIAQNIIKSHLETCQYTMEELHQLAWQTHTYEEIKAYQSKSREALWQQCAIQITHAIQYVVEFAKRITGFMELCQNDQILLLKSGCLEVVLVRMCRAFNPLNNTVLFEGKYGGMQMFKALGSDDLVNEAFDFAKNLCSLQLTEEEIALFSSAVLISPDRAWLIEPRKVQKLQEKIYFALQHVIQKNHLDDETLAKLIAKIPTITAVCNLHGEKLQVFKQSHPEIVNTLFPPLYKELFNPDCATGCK
Chain of Retinoic acid receptor alpha (Homo sapiens) (P10276 whole entry, looked up, the tested form may be a part): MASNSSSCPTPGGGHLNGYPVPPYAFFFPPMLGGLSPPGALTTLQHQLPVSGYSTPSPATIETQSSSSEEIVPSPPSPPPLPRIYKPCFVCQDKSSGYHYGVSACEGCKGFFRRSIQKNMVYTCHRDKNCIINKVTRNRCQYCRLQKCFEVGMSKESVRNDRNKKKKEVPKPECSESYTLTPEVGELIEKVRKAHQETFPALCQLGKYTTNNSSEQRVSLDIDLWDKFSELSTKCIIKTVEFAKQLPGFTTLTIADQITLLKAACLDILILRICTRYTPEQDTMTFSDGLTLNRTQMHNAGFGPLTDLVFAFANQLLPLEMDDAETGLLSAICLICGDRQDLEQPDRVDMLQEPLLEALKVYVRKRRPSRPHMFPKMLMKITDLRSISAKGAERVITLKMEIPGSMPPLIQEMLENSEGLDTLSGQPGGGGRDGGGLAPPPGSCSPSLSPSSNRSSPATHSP

Cc1occc(=O)c1OC(=O)C(C)C
inactive: [1] | [2] | [3] | [4] | [5] | [6]

O=[N+]([O-])c1ccc(O)cc1C(F)(F)F
active: [2] 52.8 µM | [3] 55.2 µM | [9] 38.7 µM
not listed: [14] | [15] | [16] | [17] | [18] | [19] | [20]
inactive: all other assays above

COC(C)(C)CCO
inactive: [1] | [2] | [3] | [4] | [5] | [6] | [7] | [10] | [13]

OC[C@H]1O[C@@H]2O[C@H]3[C@H](O)[C@@H](O)[C@@H](O[C@H]4[C@H](O)[C@@H](O)[C@@H](O[C@H]5[C@H](O)[C@@H](O)[C@@H](O[C@H]6[C@H](O)[C@@H](O)[C@@H](O[C@H]7[C@H](O)[C@@H](O)[C@@H](O[C@H]8[C@H](O)[C@@H](O)[C@@H](O[C@H]9[C@H](O)[C@@H](O)[C@@H](O[C@H]1[C@H](O)[C@H]2O)O[C@@H]9CO)O[C@@H]8CO)O[C@@H]7CO)O[C@@H]6CO)O[C@@H]5CO)O[C@@H]4CO)O[C@@H]3CO
inactive: [1] | [14] | [2] | [9] | [12] | [13]

CCC(C)c1cc([N+](=O)[O-])cc([N+](=O)[O-])c1OC(=O)OC(C)C (configuration not stated)
active: [2] 5.1 µM | [4] 25 µM | [15] 9.93 µM | [16] 11.3 µM | [17] 19.4 µM | [18] 8.5 µM | [19] 29.1 µM | [20] 5.44 µM | [9] 0.774 µM | [10] 1.58 µM
inactive: [1] | [3] | [5] | [6] | [7] | [8] | [11] | [12] | [13]

CCCOCCO
inactive: [1] | [2] | [3] | [4] | [5] | [7] | [9] | [10]

C=C(CC(=O)O)C(=O)O
inactive: [1] | [2] | [3] | [4] | [5] | [8] | [9] | [10] | [11]

CCc1cc(C(C)(C)C)c(O)c(C(C)(C)C)c1
inactive: [1] | [3] | [4] | [7] | [8]
active: [2] 52.6 µM | [9] 61 µM | [10] 26.8 µM

CC=Cc1ccc(OCC)c(O)c1
active: [9] 31.8 µM | [10] 53.6 µM
not listed: [6] | [7] | [8] | [11] | [12] | [13] | [14]
inactive: all other assays above

CCOC(=O)COC(=O)c1cc(Oc2ccc(C(F)(F)F)cc2Cl)ccc1[N+](=O)[O-]
inactive: [1] | [2] | [3] | [4] | [6] | [11]
active: [5] 14.5 µM | [9] 11.1 µM | [10] 22.2 µM

C=C(C)C(=O)OCCOCCOCCOCCOC(=O)C(=C)C
active: [2] 69.7 µM
not listed: [7] | [8] | [9] | [11] | [12] | [14]
inactive: all other assays above

CCc1ncc(C)[nH]1
inactive: [1] | [2] | [3] | [4] | [6] | [9] | [10]

Nc1ccc(N)c2c1C(=O)c1ccccc1C2=O
inactive: [1] | [4] | [5] | [6] | [7] | [10] | [11] | [12]
active: [2] 5.63 µM | [3] 3.47 µM | [9] 11.3 µM
